# Results taken from the supplement of paper PMC6279402.
# ± gives the standard deviation of the averaged measurements.
# Test system: A549
# Test: relative viability (normalised to negative control = 1, bortezomib = 0) (fraction); higher = less cytotoxic
# Details: inflammatory serum-free RHB-A with cytokines + LPS; 5 d + 24 h CellTiter-Blue; compound 30 nM; GSK126 pretreatment: 5 uM GSK126
row,SMILES,relative viability
1,CNC(=O)c1cc(Oc2ccc(NC(=O)Nc3cc(C(C)(C)C)nn3-c3ccc4ncccc4c3)c(F)c2)ccn1 [DCC-2036 (Rebastinib)],1.37 ± 0.1
2,Cn1cc(-c2ccc3nnc(C(F)(F)c4ccc5ncccc5c4)n3n2)cn1,0.954 ± 0.11
3,CC1(COc2ccc3c(c2)ncn3-c2ccc3cccc(N4CCC(N)CC4)c3n2)COC1,0.986 ± 0.081
4,CC(C)(C)c1cc(NC(=O)Nc2ccc(-c3cn4c(n3)sc3cc(OCCN5CCOCC5)ccc34)cc2)no1,0.952 ± 0.016
5,Cc1[nH]nc2ccc(-c3cncc(OC[C@@H](N)Cc4ccccc4)c3)cc12,0.871 ± 0.14
6,CN(C)Cc1cccc(N=C(c2ccccc2)c2c(O)[nH]c3cc(C(N)=O)ccc23)c1,0.984 ± 0.17
7,CC(C)n1nc(-c2cc3cc(O)ccc3[nH]2)c2c(N)ncnc21,0.686 ± 0.035
8,C[C@]12CC[C@@H]3c4ccc(O)cc4C[C@@H](CCCCCCCCC[S+]([O-])CCCC(F)(F)C(F)(F)F)[C@H]3[C@@H]1CC[C@@H]2O (stereo partly drawn) [Fulvestrant],0.901 ± 0.098
9,N#CC(=C(/N)Sc1ccccc1N)/C(C#N)=C(/N)Sc1ccccc1N,0.835 ± 0.084
10,CN(C)C/C=C/C(=O)Nc1cc2c(Nc3ccc(F)c(Cl)c3)ncnc2cc1O[C@H]1CCOC1 [BIBW2992; BIBW2992(Tovok)],0.389 ± 0.018
11,Cc1cc(Nc2nc(N[C@@H](C)c3ncc(F)cn3)ncc2Cl)[nH]n1,0.912 ± 0.1
12,Nc1ncnc2c1c(-c1cnc3[nH]ccc3c1)nn2C1CCCC1,0.767 ± 0.06
13,CC[C@H](CO)Nc1nc(NCc2ccccc2)c2ncn(C(C)C)c2n1 [ROSCOVITINE; Roscovitine(CYC202); Roscovitine],0.929 ± 0.16
